Compounds with a hit are over-represented: about 5.7% of the library has one in this group of screens.
ClpP mod = qHTS Assay for Activators of ClpP; ATP-dependent Clp protease proteolytic subunit (Bacillus subtilis (strain 168)), P80244; purified B. subtilis ClpP, FRET peptide cleavage, 20 min; Potency, µM (doses to about 57.5 µM), for the others: at the highest dose activity change, negative = active; 340,000 tested, 1.9% active; AID 651965, 2013; active = well fitted falling curve with a large enough effect; inconclusive = small, poorly fitted or top-dose-only effect; inactive = no such curve, though single readings can be large or run the other way; note: potency is the fitted concentration of half-maximal effect; the source files actives as falling curves though it sought activators and does not explain the sign; nearly all actives have a fitted effect of over 65% in size
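ClpP 10 microg/mL final, pH 8 Tris/KCl buffer with BSA, glycerol, Tween-20; compound pinned in; FRET-FV substrate; RT 20 min; Ex320/Em430; ΔFRET vs ADEP 5.8 microM, DMSO, no enzyme.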
HEK293 tox = cytotoxicity counter-screen for GLP-1 receptor inverse agonists; HEK293 cAMP-luciferase reporter cells, luminescence, 24 h; Potency, µM (top dose mostly 38.3 µM), for inactives: at the highest dose activity change, negative = inhibition, actives largely listed as inhibitors; 410,000 tested, 0.13% active; AID 624418;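 note: loss of luciferase light is scored as toxicity; potency is the fitted concentration of half-maximal effect; % is set by controls: 0 for no effect and ±100 for the full control effect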
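To flag toxic compounds, the library was rerun on cells for 24 hr at 37 deg C and 5% CO2. Viability-linked luminescence was captured 12 min after adding luciferase detection reagent.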
DRD3 agonist = D3 dopamine receptor (human) agonism. P35462. D3R DiscoveRx beta-arrestin cells, luminescence, 90 min. max activation, %. 410,000 tested, 0.58% active; in the data active = max activation above about 30%; note: 0% is about no effect
Target sequence (P35462 whole entry, looked up): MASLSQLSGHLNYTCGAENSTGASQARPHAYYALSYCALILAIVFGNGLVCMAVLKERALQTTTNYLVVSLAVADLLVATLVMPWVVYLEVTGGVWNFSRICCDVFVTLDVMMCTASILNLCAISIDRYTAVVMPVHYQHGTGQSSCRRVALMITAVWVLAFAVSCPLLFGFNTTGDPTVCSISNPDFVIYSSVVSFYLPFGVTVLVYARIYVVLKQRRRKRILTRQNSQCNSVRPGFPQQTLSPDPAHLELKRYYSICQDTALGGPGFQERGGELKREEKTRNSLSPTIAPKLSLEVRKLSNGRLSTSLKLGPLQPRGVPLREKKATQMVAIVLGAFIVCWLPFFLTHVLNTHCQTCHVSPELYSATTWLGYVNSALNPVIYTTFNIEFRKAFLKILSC
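Agonist mode: compounds and dopamine controls were applied to plated cells for 90 min at 37 degrees C after an overnight attachment at 1500 cells/well. Luminescent read-out followed 30 - 60 minutes at room temperature with DiscoveRx detection reagent.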
GLP-1R inv ag = inverse agonists of human GLP-1 receptor | P43220 | HEK293 GLP-1R CRE-luciferase, luminescence, 24 h; GLP-1R form is constitutively active | Potency, µM (series often up to 38.3 µM), for the others: top-dose activity change, negative = inhibition, hits mostly inhibitors | 410,000 tested, 1.6% active | AID 624417; note: potency is the fitted concentration of half-maximal effect; % is set by controls: 0 for no effect and ±100 for the full control effect; nearly all actives have a fitted effect of over 55% in size
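HEK293 cells stably co-expressing constitutively active GLP-1R and a cAMP-responsive luciferase reporter were seeded in DMEM with 10% Nu serum, given compounds after 12 h, and incubated 24 h at 37 deg C. Luminescence was then read.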
GLP-1R agonist = activates the human GLP-1 receptor | P43220 | HEK293 GLP-1R CRE-luciferase, luminescence, 4-6 h; cells express a hypersensitive GLP-1R form | Potency, µM (doses to about 45.6 µM), for the others: at the highest dose activation, most hits filed as activators | 380,000 tested, 0.007% active | AID 624172; note: potency is the fitted concentration of half-maximal effect; % of control where 0% means no effect
D3 antag = antagonists of human D3 dopamine receptor; P35462; max response, negative = inhibition, %; D3R cells, DiscoveRx beta-arrestin luminescence, antagonist mode; hits give low values; 360,000 tested, 2.5% active; AID 652054; in the data active = max response below about -50%; inconclusive = no clear call, values can overlap the other calls; note: % is set by controls: 0 for no effect and ±100 for the full control effect
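Cells plated overnight at 1500 cells/well, then exposed to library compounds with dopamine controls for 90 minutes at 37 degrees C. DiscoveRx reagent added for 30–60 minutes at room temperature; luminescence read, quantitative HTS format.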
Active calls of the source: *; ? = inconclusive; nt = not tested or not shown. Unless noted, calls come from the whole dose curve; as a rule, active = well fitted curve in the direction sought with a large enough effect; inconclusive = small, poorly fitted or top-dose-only effect, or another doubt; inactive = no such curve, though single readings can be large; an effect the other way counts as inactive or inconclusive.

SMILES	ClpP mod	HEK293 tox	DRD3 agonist	GLP-1R inv ag	GLP-1R agonist	D3 antag
O=[N+]([O-])c1nccn1CCCCCCCCCCCN1CCOCC1	0%	2%	-17	?	6%	-23
COc1ccc(N2CCN(c3ncnc4onc(C)c34)CC2)cc1	1%	-5%	0	?	nt	nt
Cc1ccc2nc(NC(=O)CSc3nncc(=O)n3N)sc2c1	25µM*	-14%	-5	-6%	1%	-2
CCCCNC(=O)NS(=O)(=O)c1ccc(N)cc1	nt	nt	9	nt	3%	nt
CC(OC(=O)CC1CCCC1)C(=O)Nc1ccc(Cl)cn1 (stereo not given)	-4%	-2%	-2	?	-3%	-54*
O=C(NCc1cccc(Br)c1)c1cccn1-c1nnc(N2CCCCC2)s1	-29%	-10%	-16	?	nt	nt
C/C=C(\C)CN1CCN(c2ccccc2F)CC1	-1%	6%	-3	-3%	-7%	-30
CCCCOc1ccc(C(=O)NCC(c2ccc(Cl)cc2)N2CCOCC2)cc1 (stereo not given)	2%	6%	7	?	nt	nt
Cn1cccc1C(=O)NC(=O)COC(=O)CC12CC3CC(CC(Br)(C3)C1)C2	28µM*	-1%	5	4%	-7%	0
C=CCC(CC=C)(CNC(=O)C(=O)Nc1ccc(Br)cc1)c1ccc(OC)c(OC)c1	-1%	10%	-10	17%	nt	nt
CCCNC(=O)COC(=O)c1ccccc1C(=O)c1ccc(Cl)c([N+](=O)[O-])c1	nt	?	-21	?	-12%	-101*
CCn1nc(-c2ccccc2)c(-c2ccccc2)c(C(=O)Nc2nc(C)c(C(C)=O)s2)c1=O	0%	-13%	22	4.5µM*	nt	nt
Cc1cc(C)n(CCOc2nonc2N)n1	0%	-10%	11	1%	-10%	7
CCOc1ccc(CCNC(=O)CCc2nc(-c3ccc(OC)cc3)no2)cc1OCC	25µM*	18%	-9	-3%	-3%	9
CCN(CC)CCCN(Cc1cc2cc3c(cc2[nH]c1=O)OCO3)C(=O)Nc1ccccc1OC	32µM*	13%	-9	?	2%	-25
Cc1nc(NS(=O)(=O)c2ccccc2)sc1C(C)(C)C	-1%	-6%	-10	-4%	10%	?
Cc1cc(C)cc(NC(=O)CCNS(=O)(=O)c2cc(Br)cnc2N)c1	-2%	-12%	3	7.9µM*	2%	-19
NC(=O)C1CCN(CC(=O)Nc2nc(-c3ccccc3)cs2)CC1	-2%	3%	1	9%	-3%	9
CC(NC(=O)COC(=O)CCNC(=O)c1ccco1)C12CC3CC(CC(C3)C1)C2 (stereo not given)	-1%	-5%	0	52%	22%	-11
S=C(NCCSCc1ccc(Cl)cc1)Nc1ccccc1	0%	?	-16	?	-11%	?
CCCc1noc(-c2ccc(NCc3ccc(C)cc3)c([N+](=O)[O-])c2)n1	2%	7%	-4	16%	nt	nt
CC(C)c1ccc(OCC(O)CN2CCN(c3ccccc3)CC2)cc1 (stereo not given)	1%	?	45*	10µM*	8%	?
CCc1ccc(NC(=O)CN2CCc3ccccc3C2)cc1	-4%	-8%	-2	0%	12%	-65*
CCOc1ccc(NC(=O)c2c(NC(=O)c3ccco3)sc3c2CCC(C(C)(C)C)C3)cc1 (stereo not given)	-9%	13%	-8	17%	nt	nt
Cc1cc(F)ccc1C(O)c1ncc(-c2ccccc2C(F)(F)F)[nH]1 (stereo not given)	-5%	4%	3	-22%	5%	15
CCO[C@@H]1c2c(ccc3ccc(=O)oc23)OC(C)(C)[C@@H]1O	4%	4%	1	9%	1%	19
O=C(NN1C(=O)NC2(CCCCC2)C1=O)c1ccc(-c2ccccc2Cl)o1	1%	-9%	-6	?	2%	-52*

Compound activity (PubChem)
